# Measured values taken from PubChem BioAssay (NCATS).
# Records with an inconclusive call do not appear. Entries that show only a call come without a potency. Values without a mark were called inactive. Activity calls are given as the source filed them. Calls come from the whole dose curve; as a rule, active = well fitted curve in the direction sought with a large enough effect; inconclusive = small, poorly fitted or top-dose-only effect, or another doubt; inactive = no such curve, though single readings can be large; an effect the other way counts as inactive or inconclusive.
# Key:
# [1] = molecular target: Rap guanine nucleotide exchange factor 3 (Homo sapiens) (UniProt O95398); experiment: Confirmatory qHTS for agonist of cAMP-regulated guanine nucleotide exchange factor 3 (EPAC1) (AID 1645881);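 note: EPAC1 catalysed release of BODIPY-GDP from Rap1B seen as fluorescence loss; nearly all actives have a fitted effect of over 75% in size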
# [2] = molecular target: Rap guanine nucleotide exchange factor 4 (Homo sapiens) (UniProt Q8WZA2); experiment: Confirmatory qHTS for agonist of cAMP-regulated guanine nucleotide exchange factor 4 (EPAC2) (AID 1645884);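 note: nucleotide exchange releases bodipy-GDP from Rap1 and this lowers its fluorescence; nearly all actives have a fitted effect of over 65% in size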
# [3] = molecular target: Rap guanine nucleotide exchange factor 4 (Homo sapiens) (UniProt Q8WZA2); experiment: Confirmatory qHTS for antagonist of cAMP-regulated guanine nucleotide exchange factor 4 (EPAC2) (AID 1645885); note: nearly all actives have a fitted effect of over 25% in size; note: potency is the fitted concentration of half-maximal effect
# [4] = molecular target: Rap guanine nucleotide exchange factor 3 (Homo sapiens) (UniProt O95398); experiment: Counterscreen qHTS for antagonist of cAMP-regulated guanine nucleotide exchange factor 3 (EPAC1) (AID 1645888);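 note: fluorescence loss as bound BODIPY-GDP is released from Rap1B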
# Procedure, shortened: (§1)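 Rap1B–BODIPY-GDP (250 nM) with 50 uM GDP; compounds pin-transferred to 9.74 nM–152 uM final (activator) or from 7.32 nM upwards (inhibitor). Fluorescence Ex/Em 480/540 nm read at 5 and 30 min, then after adding cAMP or buffer, at room temperature.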
# [5] = molecular target: Tyrosyl-DNA phosphodiesterase 1 (Homo sapiens) (UniProt Q9NUW8); experiment: Confirmation Assay for Inhibitors of Tyrosyl-DNA Phosphodiesterase (TDP1) (AID 489007); details: recombinant human TDP1 enzymatic activity, dose-response; note: potency is the fitted concentration of half-maximal effect; nearly all actives have a fitted effect of over 40% in size
# Procedure, shortened: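 AlphaScreen read-out: streptavidin donor and anti-FITC acceptor beads (10 ug/ml) bind intact substrate, so Tdp1 removal of tyrosine-FITC lowers signal. Enzyme 1 nM, substrate 15 nM, 5 min reaction at room temperature after 15 min compound preincubation.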
# [6] = molecular target: Rap guanine nucleotide exchange factor 3 (Homo sapiens) (UniProt O95398); experiment: Counterscreen qHTS for agonist of cAMP-regulated guanine nucleotide exchange factor 3 (EPAC1) (AID 1645889); note: nearly all actives have a fitted effect of over 40% in size
# Procedure, shortened: as §1
# Chain of Rap guanine nucleotide exchange factor 3 (Homo sapiens) (O95398 whole entry, looked up): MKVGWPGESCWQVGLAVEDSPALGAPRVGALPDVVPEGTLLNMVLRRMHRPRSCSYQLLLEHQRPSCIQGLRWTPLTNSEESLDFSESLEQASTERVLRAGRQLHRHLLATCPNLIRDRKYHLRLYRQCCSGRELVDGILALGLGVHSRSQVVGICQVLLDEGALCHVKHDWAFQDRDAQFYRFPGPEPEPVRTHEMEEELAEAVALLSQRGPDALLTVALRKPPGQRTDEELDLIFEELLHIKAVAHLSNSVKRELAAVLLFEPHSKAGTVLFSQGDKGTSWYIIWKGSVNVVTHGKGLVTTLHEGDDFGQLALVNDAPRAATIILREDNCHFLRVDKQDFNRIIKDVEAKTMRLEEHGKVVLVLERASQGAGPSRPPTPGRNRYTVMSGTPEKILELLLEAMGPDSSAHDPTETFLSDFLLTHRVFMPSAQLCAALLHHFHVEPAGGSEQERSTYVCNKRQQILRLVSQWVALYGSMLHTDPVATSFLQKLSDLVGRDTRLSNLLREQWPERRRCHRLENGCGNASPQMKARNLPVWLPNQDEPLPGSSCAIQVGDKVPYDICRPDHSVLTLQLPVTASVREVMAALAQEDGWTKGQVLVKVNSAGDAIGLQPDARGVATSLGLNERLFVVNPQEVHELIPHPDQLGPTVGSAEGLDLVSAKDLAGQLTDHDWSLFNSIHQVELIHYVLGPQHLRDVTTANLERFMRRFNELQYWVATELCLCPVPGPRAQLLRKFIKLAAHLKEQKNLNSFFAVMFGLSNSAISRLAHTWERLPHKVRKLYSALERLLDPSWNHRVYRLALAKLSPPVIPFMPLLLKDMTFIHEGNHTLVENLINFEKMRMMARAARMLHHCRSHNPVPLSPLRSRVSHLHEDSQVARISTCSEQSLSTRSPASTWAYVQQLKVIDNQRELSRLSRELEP
# Chain of Rap guanine nucleotide exchange factor 4 (Homo sapiens) (Q8WZA2 whole entry, looked up): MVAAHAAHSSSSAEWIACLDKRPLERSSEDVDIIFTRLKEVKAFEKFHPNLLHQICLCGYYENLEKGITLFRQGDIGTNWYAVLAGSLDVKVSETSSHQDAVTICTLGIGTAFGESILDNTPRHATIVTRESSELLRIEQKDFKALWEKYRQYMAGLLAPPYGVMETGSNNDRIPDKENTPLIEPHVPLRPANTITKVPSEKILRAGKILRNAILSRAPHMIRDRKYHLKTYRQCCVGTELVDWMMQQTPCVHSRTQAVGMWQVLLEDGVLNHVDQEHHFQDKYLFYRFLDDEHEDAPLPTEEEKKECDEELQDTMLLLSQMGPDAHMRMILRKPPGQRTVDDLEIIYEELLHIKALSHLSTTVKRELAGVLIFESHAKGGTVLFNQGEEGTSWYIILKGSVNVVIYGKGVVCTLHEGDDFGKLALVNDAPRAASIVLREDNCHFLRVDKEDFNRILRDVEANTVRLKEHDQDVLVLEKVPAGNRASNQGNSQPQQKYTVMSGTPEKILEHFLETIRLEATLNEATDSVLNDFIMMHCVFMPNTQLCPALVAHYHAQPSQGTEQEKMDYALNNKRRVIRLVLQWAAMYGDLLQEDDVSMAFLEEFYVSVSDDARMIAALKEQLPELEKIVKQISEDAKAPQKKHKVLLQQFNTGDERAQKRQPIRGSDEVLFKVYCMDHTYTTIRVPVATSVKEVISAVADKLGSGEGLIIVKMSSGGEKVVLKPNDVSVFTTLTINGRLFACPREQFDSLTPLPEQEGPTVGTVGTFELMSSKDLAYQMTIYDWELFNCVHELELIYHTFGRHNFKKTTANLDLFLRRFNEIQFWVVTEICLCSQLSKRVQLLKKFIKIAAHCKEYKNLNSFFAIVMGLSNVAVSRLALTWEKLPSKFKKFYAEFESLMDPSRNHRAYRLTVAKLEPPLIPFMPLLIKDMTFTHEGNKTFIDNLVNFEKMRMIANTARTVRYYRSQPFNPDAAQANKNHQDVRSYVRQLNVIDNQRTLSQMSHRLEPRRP
# Chain of Tyrosyl-DNA phosphodiesterase 1 (Homo sapiens) (Q9NUW8 whole entry, looked up): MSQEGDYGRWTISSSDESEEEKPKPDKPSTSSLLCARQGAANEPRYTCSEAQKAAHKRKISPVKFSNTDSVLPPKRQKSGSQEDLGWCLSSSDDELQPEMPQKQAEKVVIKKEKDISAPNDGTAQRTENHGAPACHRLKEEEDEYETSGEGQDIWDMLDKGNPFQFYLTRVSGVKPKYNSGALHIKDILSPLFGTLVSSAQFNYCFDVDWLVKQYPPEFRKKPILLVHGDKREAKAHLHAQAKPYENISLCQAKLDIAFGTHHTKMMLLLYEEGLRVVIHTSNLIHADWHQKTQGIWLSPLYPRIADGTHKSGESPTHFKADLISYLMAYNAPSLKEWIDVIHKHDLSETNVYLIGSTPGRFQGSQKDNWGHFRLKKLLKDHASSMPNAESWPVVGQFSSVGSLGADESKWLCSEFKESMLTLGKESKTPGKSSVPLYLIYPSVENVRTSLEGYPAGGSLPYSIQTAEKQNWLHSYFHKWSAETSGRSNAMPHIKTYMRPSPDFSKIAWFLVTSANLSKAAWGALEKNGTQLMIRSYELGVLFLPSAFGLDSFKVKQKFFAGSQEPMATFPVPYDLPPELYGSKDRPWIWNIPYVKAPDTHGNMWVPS
structure (smiles),measurement,setting,value
Cc1ccc(OCCn2cccc2/C=C2/C(=O)NC(=O)N(Cc3ccco3)C2=O)cc1,Potency,[1],inactive
same,Potency,[2],inactive
same,Potency,[3],inactive
same,outcome,[4],inactive
Cn1cccc1/C=C1\C(=O)NC(=O)N(Cc2ccco2)C1=O,Potency,[5],14.1 µM (active)
same,Potency,[1],inactive
same,activation,[2],"8.15% [at 17.1 µM, percent relative to cAMP agonist control]"
same,"activity change, negative = inhibition",[3],-7.91% [at 12.7 µM]
same,"activity change, negative = inhibition",[4],-2.64% [at 30.8 µM]
same,activation,[6],7.31% [at 30.8 µM]
CCCCC/C(=N/O)c1c(C)[nH]c2ccccc12,Potency,[1],inactive
same,Potency,[2],inactive
same,Potency,[3],inactive
same,outcome,[4],inactive
same,Potency,[6],inactive
CCOC(=O)[C@]12Cc3cc(OC)ccc3[C@H]1N(Cc1ccccc1)C(=O)c1ccccc12,Potency,[1],inactive
same,Potency,[2],inactive
same,Potency,[3],19 µM (active)
same,outcome,[4],inactive
CCCCN1C(=O)/C(=C\c2ccco2)C(=O)N(CCc2ccccc2)C1=O,Potency,[1],inactive
same,Potency,[2],inactive
same,Potency,[3],inactive
same,outcome,[4],inactive
same,Potency,[6],inactive
Cn1cccc1/C=C1/C(=O)NC(=O)N(Cc2ccccc2)C1=O,Potency,[1],inactive
same,Potency,[2],inactive
same,Potency,[3],inactive
same,outcome,[4],inactive
same,Potency,[6],inactive
Cn1cccc1/C=C1\C(=O)NC(=O)N(Cc2ccccc2Cl)C1=O,Potency,[1],inactive
same,Potency,[2],inactive
same,Potency,[3],inactive
same,outcome,[4],inactive
same,Potency,[6],inactive
CCC(C)c1ccc(N2C(=O)NC(=O)/C(=C/c3cccn3CCOc3ccc(C)cc3)C2=O)cc1 (configuration not stated),Potency,[1],inactive
same,Potency,[2],inactive
same,Potency,[3],inactive
same,Potency,[6],inactive
CCOC(=O)c1c(-c2ccccc2)oc2ccc(OC(=O)N(C)C)cc12,Potency,[1],inactive
same,Potency,[2],inactive
same,Potency,[3],inactive
same,outcome,[4],inactive
same,Potency,[6],inactive
CC(=O)C1C2c3ccccc3O[C@@]1(C)N=c1s/c(=C/c3ccoc3)c(=O)n12 (some centres not stated),Potency,[1],inactive
same,Potency,[2],inactive
same,Potency,[3],inactive
same,outcome,[4],inactive
COCCNC(=O)c1c(N)n(CCC(C)C)c2nc3ccccc3nc12,Potency,[1],inactive
same,activation,[2],"10.8% [at 17.1 µM, percent relative to cAMP agonist control]"
same,"activity change, negative = inhibition",[3],-8.1% [at 12.7 µM]
same,"activity change, negative = inhibition",[4],-2.48% [at 30.8 µM]
same,activation,[6],26.5% [at 30.8 µM]
O=C1NC(=O)N(Cc2ccccc2)C(=O)/C1=C\c1ccco1,Potency,[1],inactive
same,activation,[2],"4.68% [at 17.1 µM, percent relative to cAMP agonist control]"
same,"activity change, negative = inhibition",[3],4.49% [at 12.7 µM]
same,"activity change, negative = inhibition",[4],0.623% [at 30.8 µM]
same,activation,[6],12.3% [at 30.8 µM]
CC(=O)C1C2c3ccccc3OC1(C)N=c1s/c(=C/c3cn(C)nc3C)c(=O)n12 (configuration not stated),Potency,[1],inactive
same,Potency,[2],inactive
same,Potency,[3],inactive
same,outcome,[4],inactive
same,Potency,[6],inactive
Cc1cccc(C)c1-n1nnnc1C(c1ccccc1OC(F)(F)F)N1CCC(n2c(=O)[nH]c3ccccc32)CC1 (configuration not stated),Potency,[1],inactive
same,Potency,[2],inactive
same,Potency,[3],inactive
same,outcome,[4],inactive
same,Potency,[6],inactive
